# Data as given in the antibiotic and cytotoxicity screens of Wong et al. (2023).
# About 3,300 (8.5%) of roughly 39,000 compounds were called active. The sample as a whole holds a higher share of actives than the screen did.
# Test system: HepG2
# Test: cytotoxicity call (relative viability < 0.9)
# Settings: 10 µM
row,Compound,cytotoxicity call
1,O=C(C[C@H]1C[C@H]2c3cc(NS(=O)(=O)c4ccc(F)cc4)ccc3O[C@H]2[C@@H](CO)O1)NCCc1ccccc1,inactive
2,C[C@@H]1CCCCO[C@H](CN(C)S(C)(=O)=O)[C@@H](C)CN([C@@H](C)CO)C(=O)c2cc(N(C)C)ccc2O1,inactive
3,C#CC1(O)CCC2C3CCc4cc(O)ccc4C3CCC21C (stereo not drawn),active
4,CC1OC1P(=O)([O-])[O-].[Ca+2] (stereo not drawn),inactive
5,COC(=O)[C@H]1C[C@@]2(C(=O)O)C[C@](C(=O)O)(C[C@@H](C(=O)OC)C2=O)C1=O,inactive
6,COc1nc2ccc(Br)cc2cc1[C@@H](c1ccccc1)[C@@](O)(CCN(C)C)c1cccc2ccccc12,inactive
7,C[C@@H]1CN([C@H](C)CO)S(=O)(=O)c2ccc(C#Cc3cccc(F)c3)cc2O[C@@H]1CN(C)CC1CC1,inactive
8,O=C(C[C@@H]1CC[C@@H](NC(=O)c2cccnc2)[C@H](CO)O1)NCCN1CCCCC1,inactive
9,C[C@H]1CN([C@@H](C)CO)C(=O)c2cc(NC(=O)Nc3ccccc3)ccc2O[C@H]1CN(C)Cc1ccc(-c2ccccc2)cc1,inactive
10,C[C@H]1CN([C@@H](C)CO)S(=O)(=O)c2ccc(-c3cccnc3)cc2O[C@H]1CN(C)C(=O)c1ccc2c(c1)OCO2,inactive
11,O=C1CCOCCN1,inactive
12,C[C@@H]1CN([C@@H](C)CO)C(=O)c2cc(NC(=O)Nc3ccc(C(F)(F)F)cc3)ccc2O[C@@H](C)CCCCO[C@@H]1CN(C)S(=O)(=O)c1cn(C)cn1,inactive
13,Cc1ccc(S(=O)(=O)N(C)C[C@@H]2Oc3c(NC(=O)C4CC4)cccc3C(=O)N([C@H](C)CO)C[C@@H]2C)cc1,inactive
14,C[C@@H]1CN([C@@H](C)CO)C(=O)c2cccc(NS(=O)(=O)c3ccc(F)cc3)c2O[C@@H]1CN(C)CC1CC1,inactive
15,O=C(C[C@@H]1CC[C@H]2[C@@H](COC[C@@H](O)CN2CC2CCOCC2)O1)N1CCOCC1,inactive
16,COc1ccc(S(=O)(=O)Nc2cccc3c2O[C@H](CN(C)Cc2ccc(Cl)c(Cl)c2)[C@@H](C)CN([C@@H](C)CO)C3=O)cc1,inactive
17,COc1ccc(S(=O)(=O)Nc2ccc3c(c2)C(=O)N([C@@H](C)CO)C[C@H](C)[C@@H](CN(C)C(=O)Nc2ccc(C(F)(F)F)cc2)OCCCC[C@H](C)O3)cc1,active
18,C[C@@H]1CN([C@@H](C)CO)C(=O)Cc2cc(NS(=O)(=O)c3ccc(Cl)cc3)ccc2O[C@@H]1CN(C)Cc1ccc(Cl)c(Cl)c1,active
19,Cc1noc(C)c1S(=O)(=O)N(C)C[C@H]1OCCCC[C@H](C)Oc2ccc(NC(=O)Nc3ccc(C(F)(F)F)cc3)cc2C(=O)N([C@@H](C)CO)C[C@@H]1C,active
20,C[C@@H]1CN([C@H](C)CO)C(=O)c2cc(NC(=O)Nc3ccc(C(F)(F)F)cc3)ccc2O[C@@H](C)CCCCO[C@@H]1CN(C)C(=O)c1ccccc1,inactive
21,C[C@@H]1CN([C@H](C)CO)C(=O)c2cc(NC(=O)Cn3cnnn3)ccc2O[C@H]1CN(C)S(=O)(=O)c1cccs1,inactive

row,Compound,cytotoxicity call
1,COc1ccc(S(=O)(=O)Nc2cccc3c2O[C@H](CN(C)Cc2ccc(Oc4ccccc4)cc2)[C@@H](C)CN([C@H](C)CO)C3=O)cc1,inactive
2,C[C@H]1CCCCO[C@@H](CN(C)S(=O)(=O)c2ccc(Cl)cc2)[C@@H](C)CN([C@@H](C)CO)C(=O)c2cc(NC(=O)CCC(F)(F)F)ccc2O1,inactive
3,C[C@@H]1CCCCO[C@@H](CN(C)C(=O)NC2CCCCC2)[C@@H](C)CN([C@H](C)CO)C(=O)c2cc(NC(=O)NC3CCCCC3)ccc2O1,inactive
4,C[C@@H]1CN([C@H](C)CO)C(=O)c2cc(C#Cc3ccccc3F)cnc2O[C@@H]1CN(C)S(=O)(=O)c1ccccc1,inactive
5,C[C@H](CO)N1C[C@H](C)[C@H](CN(C)C(=O)Nc2cccc3ccccc23)OCCCC[C@H](C)Oc2ccc(NS(=O)(=O)c3ccc(F)cc3)cc2C1=O,inactive
6,COC(=O)N[C@H](C(=O)N1CC2(CC2)C[C@H]1c1nc(-c2ccc3c(c2)C(F)(F)c2cc(-c4ccc5nc([C@@H]6[C@H]7CC[C@H](C7)N6C(=O)[C@@H](NC(=O)OC)C(C)C)[nH]c5c4)ccc2-3)c[nH]1)C(C)C,inactive
7,COc1ccc(NC(=O)Nc2cccc3c2O[C@@H](CN(C)C(=O)Nc2ccc(C(F)(F)F)cc2)[C@H](C)CN([C@@H](C)CO)C3=O)cc1,inactive
8,COc1ccc([Si](C)(C)[C@H]2[C@H](CC(=O)N3Cc4ccccc4C[C@H]3CO)O[C@@]3(C(=O)N(Cc4ccc(N5C(=O)c6cccc7cccc5c67)cc4)c4ccccc43)[C@@H]2C)cc1,inactive
9,CCOC(=O)c1cn[nH]c1,inactive
10,CCCOc1cc(N)ccc1C(=O)OCCN(CC)CC.Cl,inactive
11,CCS(=O)(=O)N1C[C@]2(C1)CN([C@@H](CO)c1[nH]c3cc(ccc3c12)OC)C(=O)Nc1c(noc1C)C,inactive
12,COc1ccc(NC(=O)Nc2cccc3c2O[C@@H](CN(C)Cc2ccc(Cl)c(Cl)c2)[C@H](C)CN([C@@H](C)CO)C3=O)cc1,inactive
13,C[C@@H]1CN([C@@H](C)CO)C(=O)c2cc(NC(=O)Nc3ccccc3)ccc2O[C@@H](C)CCCCO[C@@H]1CN(C)S(=O)(=O)c1ccc(Cl)cc1,inactive
14,COc1cc2c(cc1OC)CN(CCc1ccc(-n3nnc(-c4cc(OC)c(OC)cc4NC(=O)c4cc(=O)c5ccccc5o4)n3)cc1)CC2,inactive
15,C[C@H](CO)N1C[C@H](C)[C@H](CN(C)C(=O)C2CCCCC2)OCCCC[C@H](C)Oc2ccc(NC(=O)C3CCCCC3)cc2C1=O,inactive
16,COc1ccc(NC(=O)Nc2ccc3c(c2)CC(=O)N([C@H](C)CO)C[C@@H](C)[C@@H](CN(C)Cc2ccc(Oc4ccccc4)cc2)O3)cc1,active
17,C[C@@H]1CN([C@H](C)CO)C(=O)c2cc(NC(=O)Nc3cccc4ccccc34)ccc2O[C@@H]1CN(C)Cc1ccc(Oc2ccccc2)cc1,active
18,CC(C)CC(NC(=O)C(C)NC(=O)CNC(=O)C(NC=O)C(C)C)C(=O)NC(C)C(=O)NC(C(=O)NC(C(=O)NC(C(=O)NC(Cc1c[nH]c2ccccc12)C(=O)NC(CC(C)C)C(=O)NC(Cc1c[nH]c2ccccc12)C(=O)NC(CC(C)C)C(=O)NC(Cc1c[nH]c2ccccc12)C(=O)NC(CC(C)C)C(=O)NC(Cc1c[nH]c2ccccc12)C(=O)NCCO)C(C)C)C(C)C)C(C)C (stereo not drawn) [GRAMICIDIN (gramicidin A shown) ],active
19,O=C(N[C@@H](c1ccc(-c2ccccc2)cc1)c1cnccn1)C1CCN(Cc2ccc(Cl)c(Cl)c2)CC1,inactive
20,C[C@H](CO)N1C[C@H](C)[C@@H](CN(C)C(=O)Nc2ccc(C(F)(F)F)cc2)OCCCC[C@H](C)Oc2ccc(NS(=O)(=O)c3ccc(F)cc3)cc2C1=O,inactive
21,C[C@@H]1CN([C@@H](C)CO)C(=O)Cc2cc(NC(=O)C3CC3)ccc2O[C@@H]1CN(C)S(=O)(=O)c1ccccc1,inactive

row,Compound,cytotoxicity call
1,CC(C)NC(=O)Nc1ccc2c(c1)CC(=O)N([C@H](C)CO)C[C@@H](C)[C@H](CN(C)Cc1ccc(-c3ccccc3)cc1)O2,inactive
2,NCC[C@H]1CC[C@H](NC(=O)C2CCC2)[C@@H](CO)O1,inactive
3,O=C(C[C@H]1CC[C@H](NC(=O)CN2CCOCC2)[C@@H](CO)O1)NCCc1ccncc1,inactive
4,C[C@@H]1CCCCO[C@@H](CN(C)C(=O)NC2CCCCC2)[C@@H](C)CN([C@@H](C)CO)C(=O)c2cc(NS(=O)(=O)c3ccc(Cl)cc3)ccc2O1,inactive
5,C(=N\c1cc(-c2ccccc2)nn1-c1ccccc1)/c1ccccc1,inactive
6,CC(C)c1c(C(=O)Nc2ccccc2)c(-c2ccccc2)c(-c2ccc(F)cc2)n1CCC(O)CC(O)CC(=O)[O-].[Ca+2] (stereo not drawn),inactive
7,COc1ccc(S(=O)(=O)Nc2ccc3c(c2)C(=O)N([C@H](C)CO)C[C@H](C)[C@H](CN(C)Cc2ccccc2)OCCCC[C@@H](C)O3)cc1,inactive
8,Cc1ccc(S(=O)(=O)N(C)C[C@@H]2Oc3ccc(NC(=O)C4CC4)cc3CC(=O)N([C@@H](C)CO)C[C@H]2C)cc1,inactive
9,C[C@@H]1CN([C@@H](C)CO)C(=O)Cc2cc(NS(=O)(=O)c3cn(C)cn3)ccc2O[C@@H]1CN(C)S(=O)(=O)c1cccs1,inactive
10,C[C@H]1CCCCO[C@H](CN(C)Cc2ccc3c(c2)OCO3)[C@@H](C)CN([C@@H](C)CO)C(=O)c2cc(NC(=O)CCC(F)(F)F)ccc2O1,inactive
11,C[C@@H]1CN([C@H](C)CO)C(=O)c2cc(NC(=O)C3CCCCC3)ccc2O[C@@H](C)CCCCO[C@H]1CN(C)S(=O)(=O)c1ccc(Cl)cc1,inactive
12,CCN([NH2+][O-])c1ccc(O)c(O)c1,inactive
13,C[C@H]1CN([C@@H](C)CO)C(=O)c2cccc(NC(=O)c3nc4ccccc4s3)c2O[C@@H]1CN(C)S(C)(=O)=O,inactive
14,CC(C)(C)c1ccc(NC(=O)c2ccc(C(C)(C)C)s2)cc1,inactive
15,COCCCNC(=O)[C@@]1(Sc2ccc(C)cc2)CC(=O)N(Cc2cc(C(F)(F)F)cc(C(F)(F)F)c2)[C@@H]1c1ccc(CO)cc1I,inactive
16,C[C@@H]1CN([C@H](C)CO)C(=O)c2cc(NC(=O)Nc3ccc(F)cc3)ccc2O[C@@H]1CN(C)S(C)(=O)=O,inactive
17,COCC(=O)Nc1ccc2c(c1)OC[C@H](C)N(C(=O)Cc1cccnc1)C[C@H](C)[C@@H](OC)CN(C)C2=O,inactive
18,O=C(O)C12CC(C1)C2,inactive
19,COc1ccc(CN(C)C[C@H]2OCCCC[C@H](C)Oc3ccc(NS(=O)(=O)c4ccc(OC)cc4)cc3C(=O)N([C@H](C)CO)C[C@H]2C)cc1,inactive
20,Oc1ccc(F)c2ccccc12,inactive
21,C[C@H](CO)N1C[C@H](C)[C@H](CN(C)Cc2ccc(Cl)c(Cl)c2)Oc2ccc(NC(=O)Nc3cccc4ccccc34)cc2C1=O,active
